# According to PubChem BioAssay (EPA / NIEHS):
# Inconclusive results are not listed. Activity calls are given as the source filed them. The calls were made as follows: active = hit-call score of the fitted dose curve at least 0.9, where 1 is the maximum; inconclusive = response in the unintended direction; inactive = score below 0.9.
# Assay: CCTE_Simmons_CellTiterGLO_HEK293T: Viability Assessment in CCTE's Assays for Thyroperoxidase (TPO) Inhibition, Simmons Lab (AID 2283665);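 as to AC50: cells exposed to compound for 24 h before readout; actives reduce ATP signal below DMSO vehicle meaning cytotoxicity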
# Method: CCTE_Simmons_CellTiterGLO_HEK293T is a cell-based, single-readout assay that uses HEK293T, a human kidney cell line, with measurements taken at 24 hours after chemical dosing in a 384-well plate.CCTE_Simmons_CellTiterGLO_HEK293T is the assay component measured from the CCTE_Simmons_CellTiterGLO_HEK293T assay. It is designed to make measurements of ATP content, a form of viability reporter, as detected with bioluminescence signals by Luciferase-coupled ATP quantitation technology. This is a secondary cytotoxicity assay to CCTE_Simmons_AUR_TPO to estimate a cellular tolerance limit.Data from the assay component CCTE_Simmons_CellTiterGLO_HEK293T was analyzed at the endpoint, CCTE_Simmons_CellTiterGLO_HEK293T, in the positive analysis fitting direction relative to DMSO as the negative control and baseline of activity. Using a type of viability reporter, measures of ATP content for loss-of-signal activity can be used to understand the viability. This assay was run in parallel with aeid 1508 as a means of indicating the range of chemical cytotoxicity or reactivity. To generalize the intended target to other relatable targets, this assay endpoint is annotated to the cell cycle intended target family, where the subfamily is cytotoxicity.
# Human HEK293T cells (GenHunter; Nashville, Tennessee) were seeded overnight in 384-well, solid white assay plates (Greiner, BioExpress) at a density of 10 000 cells per well in 65 ul Dulbecco's Modified Eagle Medium (Life Technologies; Carlsbad, California) supplemented with 1% fetal bovine serum (HyClone; Logan, Utah). Test compounds were administered using the HDRT as described earlier to achieve a 0.5% final DMSO concentration. Cells were then incubated at 37C for 24 hr in a humidified 5% CO2 incubator. Cell Titer Glo (Promega; Madison, WI) reagent (25 ul) was then added by the BioTek MicroFlo and microplates were incubated at room temperature in the dark for 20min. Plates were read on a plate reader (FLUOStar Optima) using an endpoint luminescence protocol (top read). Three biological replicates of technical singles were run for every chemical concentration tested. A titrated range of DCNQ served as a positive control on each plate of the cytotoxicity screening assay.Test chemicals were administered as a titrated series of 8 concentrations from 5 nM up to 87.5 uM [final] for 24 hours prior to single endpoint detection. Three biological replicates of technical singles were run for every chemical concentration tested. Dimethylsulfoxide [DMSO] was used as the vehicle control. Dichlone [DCNQ] was used as the positive control and was administered as a titrated series of 8 concentrations from 1 nM up to 100 uM [final].
Compound,AC50,outcome
COC(=O)[C@H]1[C@H]2C[C@@H]3c4[nH]c5cc(OC)ccc5c4CCN3C[C@H]2C[C@@H](OC(=O)c2cc(OC)c(OC)c(OC)c2)[C@@H]1OC,45.3 µM (active),–
S=c1[nH]c2ccccc2s1,–,inactive
O=C1OC(c2ccc(O)cc2)(c2ccc(O)cc2)c2ccccc21,43.8 µM (active),–
Cc1c(C)c2c(c(C)c1O)CCC(C)(COc1ccc(CC3SC(=O)NC3=O)cc1)O2 (centres undefined),19 µM (active),–
Oc1ccccc1O,34.4 µM (active),–
O=C1O[C@H]([C@H](O)CO)C(O)=C1O,–,inactive
CC1(C)C(=O)NC(=O)N1CO,–,inactive
Cc1occc(=O)c1O,–,inactive
CCCCCCCCCCCCCCOS(=O)(=O)O,22.3 µM (active),–
Oc1ccc(O)cc1,35.4 µM (active),–
CC(C)NCC(O)c1ccc(O)c(O)c1 (centres undefined),–,inactive
Cc1cc(SC2=C(O)C[C@@](CCc3ccc(N)cc3)(C(C)C)OC2=O)c(C(C)(C)C)cc1CO,3.9 µM (active),–
C/C=C/C=C/C(=O)O,48.8 µM (active),–
Cc1cc(Cc2ccc(N)c(C)c2)ccc1N,–,inactive
Cc1ccc(C(C)(C)C)c(O)c1,22.3 µM (active),–
O=Cc1ccccc1C=O,4.91 µM (active),–
O=C1c2c(O)cccc2Cc2cccc(O)c21,–,inactive
C/C=C/c1ccc(OC)cc1,–,inactive
Nc1nc(=S)c2[nH]cnc2[nH]1,1.29 µM (active),–
